Assay outcomes: PubChem, The Scripps Research Institute Molecular Screening Center
CHO-K1 Ca antag – nonselective inhibitor or artifact in parental CHO-K1 cells | ATP-induced calcium, Fluo-8 fluorescence | inhibition, % at 3 µM | hit rate 0.6% among 360,000 | AID 602250;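 active means inhibition above a per-plate cutoff, the plate's mean sample inhibition plus 3 SD, cut at about 24% in these data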;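 further: 0% = DMSO plus EC80 ATP and 100% = DMSO alone without ATP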
CHO-K1 Ca ag – M1 agonist counterscreen hit in parental CHO-K1 cells; Fluo-8 calcium fluorescence; scaled to maximal ATP response, vehicle zero; activation, % at 3 µM; hit rate 0.48% among 360,000; AID 602248; in the data active means activation above about 15%;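 further: untransfected CHO-K1 host cells lacking M1 receptor as counterscreen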
CHRM1 PAM – human CHRM1 positive allosteric modulation; activation, % at 3 µM; AID 588819; hit rate 0.088% among 360,000; CHO-K1 hM1, Fluo-8 calcium fluorescence, ACh EC20; 0% = ACh EC20, 100% = maximal ACh; in the data active means activation above about 19%, passing the limit was not always enough
Target sequence (P11229 whole entry, looked up): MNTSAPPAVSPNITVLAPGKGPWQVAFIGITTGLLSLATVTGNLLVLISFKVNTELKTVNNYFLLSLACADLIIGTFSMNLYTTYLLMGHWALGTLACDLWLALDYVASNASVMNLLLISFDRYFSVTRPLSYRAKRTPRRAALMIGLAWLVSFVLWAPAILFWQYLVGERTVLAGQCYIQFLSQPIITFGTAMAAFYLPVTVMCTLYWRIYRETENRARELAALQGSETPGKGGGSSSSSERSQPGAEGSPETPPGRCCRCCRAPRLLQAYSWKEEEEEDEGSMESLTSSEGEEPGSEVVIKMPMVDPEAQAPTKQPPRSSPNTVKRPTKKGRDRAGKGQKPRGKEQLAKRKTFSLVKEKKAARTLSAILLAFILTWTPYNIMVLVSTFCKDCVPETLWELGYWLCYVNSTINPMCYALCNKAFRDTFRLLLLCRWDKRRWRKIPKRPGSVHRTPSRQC
CHO-K1 Ca PAM – M1 PAM counterscreen hit in parental CHO-K1 cells; AID 602247; hit rate 0.02% among 360,000; activation, % at 3 µM; ATP EC20, Fluo-8 calcium fluorescence; 0% at ATP EC20, 100% at ATP max;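 active means activation above the run cutoff, the mean activation of all test compounds plus 3 SD, cut at about 40% in these data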;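 further: peak over basal fluorescence ratio in a 140 s read after ATP addition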
CHRM1 antagonist – antagonists of human M1 muscarinic receptor; P11229; CHO-K1 hM1, Fluo-8 calcium fluorescence, ACh EC80 antagonist; inhibition, % at 3 µM; hit rate 1.3% among 360,000; AID 588852;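 active means percent inhibition above its own plate's cutoff, namely the mean of that plate's compound wells plus 3 SD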;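 further: peak over basal fluorescence ratio during 140 s after agonist addition; 0% = ACh EC80 plus DMSO and 100% = DMSO alone without agonist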
CHRM1 agonist – agonists of human M1 muscarinic receptor. P11229. CHO-K1 hM1, Fluo-8 calcium fluorescence, agonist mode; 0% DMSO, 100% acetylcholine EC100. activation, % at 3 µM. hit rate 0.33% among 360,000. AID 588814;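 active means activation above the run's mean compound activation plus 3 SD, cut at about 16% in these data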;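 further: peak over basal fluorescence ratio within a 140 s kinetic read after compound addition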
* = called active by the depositor; · = not tested or not shown. An excerpt weighted towards active compounds, which were near 2.3% of everything screened.

SMILES | CHO-K1 Ca antag | CHO-K1 Ca ag | CHRM1 PAM | CHO-K1 Ca PAM | CHRM1 antagonist | CHRM1 agonist
CCN(CC(=O)Nc1ccc(C#N)c(Cl)c1)CC(=O)NC1CCS(=O)(=O)C1 (configuration not stated) | 25* | 0 | 10 | -18 | 11 | 4
COC(=O)C1(F)C(=O)NC(=O)NC1O (configuration not stated) | -11 | 1 | · | 3 | · | ·
Clc1ccccc1CNC1CN2CCC1CC2 (configuration not stated) | 1 | 0 | -20 | 7 | 39* | -10
CCOC(=O)c1cccc(-[n+]2c(-c3ccccc3)cc(-c3ccccc3)cc2-c2ccccc2)c1 | -17 | 0 | -22 | -2 | 30 | -13
CN1/C(=C\C=C2C(=O)NC(=S)NC2=O)C(C)(C)c2ccccc21 | 22 | 54* | -26 | -9 | 27* | 63*
O=C1NC(=O)C(Nc2ccccc2)C(=O)N1 | -8 | 2 | 18 | 12 | -17 | 4
OCc1cnc[nH]1 | 36* | 0 | -1 | -7 | -26 | 0
Cc1ccc(-n2c(=O)[nH]c3ccccc3c2=O)cc1[N+](=O)[O-] | 10 | 1 | 3 | -8 | -8 | 2
CCOC(=O)c1cnc(SCc2ccc(Cl)c(Cl)c2)nc1N1CC1 | -7 | 1 | 8 | 3 | -12 | -2
O=[N+]([O-])c1cc(Cl)c(O)c(-[n+]2c(-c3ccccc3)cc(-c3ccccc3)cc2-c2ccccc2)c1 | -4 | 0 | 7 | 8 | -12 | 1
Cc1ccc(-c2cc(-c3ccc(C)cc3)[n+](-c3ccccc3)c(-c3ccc(C)cc3)c2)cc1 | 16 | 17* | -21 | -3 | 51* | 6
CCN(CC)CCOC(=O)c1ccc(N=Cc2c(O)[nH]c(=O)[nH]c2=O)cc1 | 24* | 0 | -15 | -6 | 22* | -7
CC1=C(O)C(=O)C=C2C1=CC=C1C2(C)CCC2(C)C3CC(C)(C(=O)O)CCC3(C)CCC12C (configuration not stated) | 37* | 6 | -6 | 6 | 35 | 0
CC(C)c1ccccc1NC1=NCCCS1 | -6 | 0 | -6 | 20 | 13 | -11
CNc1cc(Cl)c2nonc2c1[N+](=O)[O-] | 38* | -1 | 1 | -17 | 25* | -1
CCOC(=O)C1(CCc2ccccc2)CCN(Cc2cccc3c2OCO3)CC1 | 10 | 5 | -34 | -3 | 34* | -13
CC1CN1c1cc2c(c3c1ccn3C)C1CCC2C1 (configuration not stated) | 11 | 0 | 26* | 14 | -47 | 0
O=C1NC(=S)NC(=O)C1=Cc1cccc2cc3ccccc3cc12 | -6 | -1 | 12 | 1 | -14 | -5
O=C(c1cc(=O)[nH]c2ccc(Br)cc12)N1CCC2(CC1)OCCO2 | 26* | 0 | 5 | -6 | -10 | -2
O=C(C[N+]12CCC(CC1)C(OC(=O)c1ccccc1)C2)c1ccc([N+](=O)[O-])cc1 (configuration not stated) | -8 | 1 | -6 | 21 | 12 | 4
CCC(CO)(C(=O)OC1C[N+]2(C)CCC1CC2)c1ccccc1 (configuration not stated) | 4 | 0 | -33 | 3 | 99* | -14
CN1CCN(C(=O)COc2ccc(Oc3ccccc3)cc2)CC1 | -18 | 2 | 8 | 10 | -2 | -15
CCOC(=O)C1(CCOc2ccccc2)CCN(C(C)CSC)CC1 (configuration not stated) | -15 | 4 | -10 | 24 | 3 | -9
C1=CC(Cc2cncs2)c2ccccc21 (configuration not stated) | -18 | 0 | -4 | 16 | -1 | -8
CCOC(=O)C1(CCc2ccccc2)CCN(Cc2cccc3cnccc23)CC1 | 6 | 0 | -34 | 9 | 48* | -14
SMILES | CHO-K1 Ca antag | CHO-K1 Ca ag | CHRM1 PAM | CHO-K1 Ca PAM | CHRM1 antagonist | CHRM1 agonist
C[n+]1c(-c2ccccc2)cc(-c2ccc(Cl)cc2)cc1-c1ccccc1 | 16 | -1 | 10 | -14 | -12 | -14
Cc1ccc(C[n+]2c(-c3ccc(C)cc3)cc(-c3ccc(C)cc3)cc2-c2ccc(C)cc2)cc1 | 17 | 14 | -13 | 4 | 33* | 2
CN1C2CCC1CC(OC(=O)c1cc(Cl)cc(Cl)c1)C2 (configuration not stated) | -13 | 2 | -22 | 32 | 47* | -4
Cc1cccc(CNCCc2c[nH]c3ccccc23)c1 | -6 | 23* | 4 | 20 | 3 | -1
Cc1ccc(-c2cc(-c3ccc(C)cc3)[n+](-c3ccc(C(=O)[O-])cc3)c(-c3ccc(C)cc3)c2)cc1 | -14 | 0 | 12 | -3 | -5 | 9
C[C@]12CCC3C(CC[C@H]4C[C@@H](O)CC[C@]34C)C1C/C(=N/O)[C@@H]2O (some centres not stated) | -4 | 2 | 3 | 8 | -8 | 0
O=C(COc1ccc(Cl)cc1)N(c1ccccc1Cl)C1CN2CCC1CC2 (configuration not stated) | 10 | 2 | -25 | -12 | 75* | -6
C[N+]12CCC(CC1)C(C(O)(c1cccc(Cl)c1)c1cccc(Cl)c1)C2 (configuration not stated) | -11 | 1 | -25 | 3 | 97* | -5
c1cc2c(cc1N1CCCCC1)C1CC2CCN1 (configuration not stated) | -15 | 0 | -13 | 20 | 14 | -11
COc1ccc(C(c2nnnn2-c2ccc3c(c2)OCCO3)N2CCC3(CC2)C(=O)NCN3c2ccccc2)cc1 (configuration not stated) | -11 | 3 | 8 | -1 | -30 | 4
CN1C(C(=O)N2CCC3(CC2)OCCO3)=CC(c2ccc(F)cc2)=NS1(=O)=O | -9 | 1 | 0 | -5 | 4 | -1
COC(=O)C1=C(c2ccc(F)cc2OCc2ccccc2)C[C@@H]2CC[C@H]1N2C(=O)N1CCCCC1 | -7 | -1 | -6 | 9 | -1 | -11
COC[C@]12CN(C)C3C4[C@H](OC)[C@H]1C3([C@@H](OC)C[C@H]2O)[C@@H]1C[C@@]2(O)[C@H](OC(=O)c3ccccc3)[C@@H]1[C@]4(OC(C)=O)[C@@H](O)[C@@H]2OC | -1 | 0 | 6 | 10 | -7 | -3
COc1ccc(CNCCc2c(C)[nH]c3ccc(OC(F)(F)F)cc23)c(OC)c1 | 33* | 37* | -8 | -7 | 27 | 0
CC(C)(C)c1cc(C=C(C#N)C#N)cc(C(C)(C)C)c1O | 31* | 10 | -15 | 6 | 45 | 11
CN(C)C1C(=O)C(C(N)=O)=C(O)C2(O)C(=O)C3=C(O)c4c(O)cccc4C(C)(O)C3CC12 (configuration not stated) | 28* | 0 | -5 | -12 | -9 | 6
COc1cc(C(=O)OC2C[C@H]3CC[C@@H](C2)N3C)ccc1O (some centres not stated) | -10 | 1 | -4 | 8 | 0 | -10
Cc1cccc(NP(C)(=O)c2nc3c(s2)CCCC3)c1 (configuration not stated) | -6 | 1 | 8 | 21 | 2 | -7
